High-throughput results as filed in PubChem.
A selection: hits, their analogues and other compounds. The true share with any hit is near 4.7%.
TRHR ag = qHTS for Small Molecule Agonists and Allosteric Enhancers of Human TRH Receptor: Primary Screen for Agonists; Thyrotropin-releasing hormone receptor (Homo sapiens), P34981; TRHR cells, calcium flux fluo-8, FDSS agonist mode; activation, % at 2 µM; 0.18% of 360,000 active; note: 0% is about no effect
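TRHR-expressing cells loaded with fluo-8 calcium dye; 23 nL library compound pin-transferred, kinetic FDSS fluorescence (Ex 480/Em 530) recorded about 180 s for agonist-induced calcium release, before a 10 nM TRH EC20 addition for potentiator mode.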
D1 agonist = Allosteric Agonists of the Human D1 Dopamine Receptor: qHTS | D(1A) dopamine receptor (Homo sapiens), P21728 | activation, % at 2 µM | HEK293 T-REx D1 cells, calcium flux, agonist mode | 1% of 360,000 active; note: 0% is about no effect
Target sequence (P21728 whole entry, looked up): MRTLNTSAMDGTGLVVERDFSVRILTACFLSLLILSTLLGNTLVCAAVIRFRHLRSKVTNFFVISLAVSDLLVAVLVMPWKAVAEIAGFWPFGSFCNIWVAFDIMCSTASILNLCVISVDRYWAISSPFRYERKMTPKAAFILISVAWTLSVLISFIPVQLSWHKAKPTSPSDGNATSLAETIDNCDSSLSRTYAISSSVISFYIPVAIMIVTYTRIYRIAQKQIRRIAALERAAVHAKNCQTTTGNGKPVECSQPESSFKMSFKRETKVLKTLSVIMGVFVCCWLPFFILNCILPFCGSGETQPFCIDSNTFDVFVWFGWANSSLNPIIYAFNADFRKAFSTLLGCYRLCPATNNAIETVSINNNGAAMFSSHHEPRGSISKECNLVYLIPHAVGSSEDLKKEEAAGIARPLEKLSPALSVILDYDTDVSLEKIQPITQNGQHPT
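Tetracycline-induced HEK293 TREx D1 cells, force-coupled to calcium signalling, were dye-loaded with a no-wash calcium kit. Compound was pin-added after a 10 s baseline. Fluorescence was read kinetically at 1 cycle/s for 180 s, with calcium rises flagged as agonism.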
D1 antag = Antagonist of Human D 1 Dopamine Receptor: qHTS | D(1A) dopamine receptor (Homo sapiens), P21728 | HEK293 TREx D1 cells, calcium flux, dopamine EC80; hits give low values | activity change, negative = inhibition, % at 10 µM | 3.2% of 360,000 active | AID 504652, 2011; in the data active = activity change below about -30%; note: % is set by controls: 0 for no effect and ±100 for the full control effect
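Calcium flux readout: force-coupled, inducible Hek293 Trex D1 line, cells induced overnight at 30 C with tetracycline, dye-loaded 30–90 min at RT. Antagonism scored against EC80 dopamine challenge given 180 s after compound.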
TRHR enhancer = qHTS for Small Molecule Agonists and Allosteric Enhancers of Human TRH Receptor: Primary Screen for Enhancers | Thyrotropin-releasing hormone receptor (Homo sapiens), P34981 | TRHR cells, fluo-8 calcium fluorescence, EC20 TRH enhancement | enhancement, % at 2 µM | 0.66% of 360,000 active | AID 493056, 2011; in the data active = enhancement above about 30%; note: 0% is about no effect
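Enhancer read-out: after compound pinning and an initial kinetic agonist-mode read, an EC20 of TRH (10 nM final) was injected and fluo-8 calcium signal (Ex 480/Em 530) followed at 1 s/cycle for 100 cycles in TRHR-expressing cells.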
D1 potentiator = Potentiators of Human D1 Dopamine Receptor: qHTS | 0.036% of 360,000 active | potentiation, % at 10 µM | D(1A) dopamine receptor (Homo sapiens), P21728 | HEK293 TREx D1 cells, calcium flux, dopamine EC20 potentiation; in the data active = potentiation above about 30%; note: 0% is about no effect
Numbers without * were called inactive. Cut-off read from the data, not from the text of the source, unless noted: active = activation above about 30%; inactive = the rest.

SMILES | TRHR ag | D1 agonist | D1 antag | TRHR enhancer | D1 potentiator
Cc1cc2c(s1)c1cnn(Cc3ccc(C#N)cc3)c(=O)c1n2C | 0 | 4 | -16 | 2 | -4
CN(C)CCCN1c2ccccc2CCc2ccc(Cl)cc21 | 4 | 36* | -96* | 3 | -3
CCc1cccc(C)c1NC(=O)CCCn1nc(C)c2sc3ccccc3c2c1=O | 0 | 0 | -39* | 1 | 0
COc1cccc(N2CCN(Cc3nc4ccccc4c(=O)[nH]3)CC2)c1 | 0 | 2 | -62* | 2 | -2
COc1ccccc1NC(=O)c1ccc(N2CC3CC(C2)c2cccc(=O)n2C3)c(NC(=O)c2ccncc2)c1 (configuration not stated) | 0 | 2 | 8 | -3 | 5
CN1\C(=C/C=C/C=C/C=[N+](C)C)C(C)(C)c2ccccc21 | 142* | 324* | -20 | 47* | 6
CCCOC(=O)C1[C@H]2C(=O)N(Cc3ccco3)C[C@]23C=C[C@H]1O3 (some centres not stated) | 0 | -1 | -61* | 6 | -10
COc1ccc(-n2c(-c3ccc(Cl)cc3)cc3c2CC(C)(C)CC3=O)c(OC)c1 | 0 | 2 | -15 | -10 | -2
CCOc1ccc(OCC)c(Nc2cc(C)nc3nc(-c4ccco4)nn23)c1 | 0 | -1 | 0 | -2 | 0
CC(C)COc1cccc(C(=O)Nc2ccc(-c3nc4ncccc4o3)cc2)c1 | 0 | 0 | 7 | 8 | 0
Cc1cccc(CNC(=O)C(=O)Nc2ccccc2C)c1 | -4 | 0 | 11 | -1 | 1
COc1cccc2cc(C(=O)NCc3ccccn3)c(=O)oc12 | 0 | 0 | -49* | -7 | -3
COc1ccc(C(=O)C(OC(=O)c2ccc(C)c(NC(C)=O)c2)c2ccccc2)cc1 (configuration not stated) | 2 | 1 | 2 | 14 | 6
CCC(=O)N1c2nc(C(C)C)nn2C2(CCCCC2)[C@@H]2CCCC[C@@H]21 | -3 | -3 | -5 | -6 | 1
CC(=O)N1CCC(N(CCN2CCOCC2)C(=S)Nc2ccc(C)cc2C)CC1 | 1 | 3 | -31* | 2 | -5
O=C(CCCN1CC=C(n2c(=O)[nH]c3ccccc32)CC1)c1ccc(F)cc1 | -1 | 7 | -71* | 5 | -3
CC(C)NCC(O)Cn1c2c(c3ccccc31)CCc1c-2cnn1-c1ccccc1 (configuration not stated) | 2 | 25 | 3 | 23 | -5
O=C(N1CCOCC1)N1CCC(n2nnc3cc(F)ccc32)CC1 | 0 | 1 | 8 | 5 | 4
S=C(NCc1ccc(Cl)cc1Cl)Nc1ccccc1 | 1 | 26 | -31* | 0 | -7
O=C(CNS(=O)(=O)c1ccccc1)OCC(=O)c1ccc(F)cc1 | -1 | 2 | 4 | 1 | -2
O=S(=O)(Nc1ccc(-c2csc(-c3ccccc3)n2)cc1)c1ccc(F)cc1 | 0 | 6 | -7 | -4 | -1
Cc1ccc(S(=O)(=O)/C(C#N)=C/c2c(N3CCC(C(N)=O)CC3)nc3c(C)cccn3c2=O)cc1 | 0 | 11 | -47* | -2 | -2
COc1ccc(NC(=S)NC(C)Cc2cccs2)cc1 (configuration not stated) | -1 | 2 | 4 | 12 | -1
O=[N+]([O-])c1ccc(O)c(C2=NNC(c3ccccc3F)C2)c1 (configuration not stated) | 1 | 14 | -33* | -3 | 0
Cc1ccc(C)c(S(=O)(=O)N2CCC3(CC2)OCCO3)c1 | 0 | 36* | 10 | 1 | -3
SMILES | TRHR ag | D1 agonist | D1 antag | TRHR enhancer | D1 potentiator
Cc1ccn2cc(CNC(=O)c3cccc(C(F)(F)F)c3)nc2c1 | 0 | -1 | -10 | 1 | 1
Cc1cc(CNC(=O)C2CCC(=O)N(Cc3cccc(C(F)(F)F)c3)C2)no1 (configuration not stated) | 0 | 1 | 5 | 31* | 1
CCCN1C(=O)/C(=C/c2c(N3CCNC(=O)C3CC(=O)OC)nc3c(C)cccn3c2=O)SC1=S (configuration not stated) | 76* | 265* | -30* | 17 | 15
COc1ccc(Cc2nc3ccc(C(=O)N(C)Cc4cc(C)[nH]n4)cc3o2)cc1OC | 0 | 1 | -3 | 2 | -2
Cc1cccc(NC(=O)C2CCN(c3nccc(C)n3)CC2)c1 | 0 | 2 | -35* | -5 | -9
CCCCNC(=O)c1sc(=S)n2c1[nH]c(=O)c1ccccc12 | 5 | 30* | -16 | 2 | -8
O=S(=O)(c1ccc(Cl)cc1)N1CCN(C2CCN(Cc3ccccc3)CC2)CC1 | 0 | 2 | 6 | 15 | -1
Cc1ccc(Nc2nc(-c3ccc(F)cc3)cs2)nc1 | 2 | 2 | -37* | 2 | -6
O=C(N/N=C/c1c[nH]c2ccccc12)c1ccc([N+](=O)[O-])cc1Cl | 3 | 6 | -48* | -12 | -13
Cc1ccc(-c2noc(COc3ccc(Br)c(C)c3)n2)cc1 | 1 | 12 | -4 | -1 | -7
c1ccc2c(c1)OCCOCCOCCOCCOc1ccccc1OCCOCCOCCO2 | 1 | 22 | -32* | -7 | -11
CCCN(CCC)C(=O)Cn1c(SCc2cccc(C(F)(F)F)c2)nc2cccnc21 | 0 | 2 | 13 | -14 | 0
CCN(CC)c1ccc(/C=C(/C#N)c2nc3ccc(C)cc3[nH]2)c(OC(C)C)c1 | 83* | 100* | -22 | 16 | -2
CCCSc1nc(-c2ccccc2)[nH]c1S(=O)(=O)c1ccc(C)cc1 | 0 | -2 | 3 | -1 | -1
CCN(C(=O)Cn1cnc2onc(-c3ccc(F)cc3)c2c1=O)c1cc(C)ccc1C | 1 | 1 | -24 | -14 | 3
Cc1cccc(C(=O)NC(=S)NNC(=O)c2ccc(Cl)cc2)c1 | 29 | 172* | 34 | 4 | 24
COc1ccc(N2CCN(C(=O)CSc3nnc(NC(=O)C4CCC4)s3)CC2)cc1 | 1 | 2 | -32* | -2 | -4
Cc1cccc(C)c1NC(=O)CSc1nc2ccccc2c2nc(CCc3c(C)n[nH]c3C)nn12 | 0 | 2 | -46* | 1 | 0
CC(C)(C)CN1CCN(Cc2cc3ccccc3[nH]2)CC1CCO (configuration not stated) | 0 | 3 | 17 | 2 | -7
